Assay results taken from the supplement of paper PMC9492666.

Assays:
Conditions in all cases: 72 h
HCC1937 [1] = assay: relative cell viability, compound alone, vs DMSO (fraction of DMSO control); higher = less growth inhibition
MDA-MB-231 [2] = assay: as above
HCC1937 [3] = assay: relative cell viability, compound + RSL3, vs DMSO (fraction of DMSO control); higher = less growth inhibition
MDA-MB-231 [4] = assay: as above
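Wherever relative cell viability, compound + RSL3, vs DMSO is given: breast cancer cell viability read out with the CCK-8 kit after co-treatment of each compound with the ferroptosis inducer RSL3.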
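Wherever relative cell viability, compound alone, vs DMSO is given: viability read out with the CCK-8 kit in 96-well plates, screening a set of 303 compounds acting on lipid metabolism targets.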

## C[C@H](CCC(=O)O)[C@H]1CC[C@H]2[C@@H]3C[C@H](O)[C@@H]4C[C@H](O)CC[C@]4(C)[C@H]3CC[C@]12C [Hyodeoxycholic acid]
HCC1937 [1]
  relative cell viability: 0.929
MDA-MB-231 [2]
  relative cell viability: 1.02

## O=C(NN1CCCCC1)c1nn(-c2ccc(Cl)cc2Cl)c(-c2ccc(C#Cc3ccc(C(F)(F)F)cc3)s2)c1CNS(=O)(=O)N1CCCC1
HCC1937 [1]
  relative cell viability: 1.01
MDA-MB-231 [2]
  relative cell viability: 0.893

## CC1(C)CC[C@]2(C(=O)O[C@@H]3O[C@H](CO)[C@@H](O)[C@H](O)[C@H]3O)CC[C@]3(C)C(=CC[C@@H]4[C@@]5(C)CC[C@H](O[C@@H]6O[C@H](C(=O)O)[C@@H](O)[C@H](O)[C@H]6O)C(C)(C)[C@@H]5CC[C@]43C)[C@@H]2C1 [Chikusetsusaponin IVa] + COC(=O)c1ccc([C@H]2c3[nH]c4ccccc4c3C[C@H](C(=O)OC)N2C(=O)CCl)cc1 [RSL3]
HCC1937 [3]
  relative cell viability: 0.597
MDA-MB-231 [4]
  relative cell viability: 0.572

## CCN(CC)Cc1ccc(C(=O)N(CCc2ccccc2OC)[C@@H]2CCNC2)cc1
HCC1937 [1]
  relative cell viability: 1.45
MDA-MB-231 [2]
  relative cell viability: 0.979

## C=C(C)[C@@H]1CCC2=CC(=O)C[C@@H](C)[C@]2(C)C1 [Nootkatone] + COC(=O)c1ccc([C@H]2c3[nH]c4ccccc4c3C[C@H](C(=O)OC)N2C(=O)CCl)cc1 [RSL3]
HCC1937 [3]
  relative cell viability: 0.509
MDA-MB-231 [4]
  relative cell viability: 0.613

## O=C1C(SCCO)=C(SCCO)C(=O)c2ccccc21
HCC1937 [1]
  relative cell viability: 0.777
MDA-MB-231 [2]
  relative cell viability: 0.875

## O=C(O)CCn1c2c(c3ccccc31)C[C@H](NS(=O)(=O)c1ccc(F)cc1)CC2 [Ramatroban]
HCC1937 [1]
  relative cell viability: 0.711
MDA-MB-231 [2]
  relative cell viability: 0.841

## C[C@H](CCOc1cccc(CC(=O)O)c1)N(Cc1cccc(C(F)(F)F)c1Cl)CC(c1ccccc1)c1ccccc1 [RGX-104 free Acid] + COC(=O)c1ccc([C@H]2c3[nH]c4ccccc4c3C[C@H](C(=O)OC)N2C(=O)CCl)cc1 [RSL3]
HCC1937 [3]
  relative cell viability: 0.333
MDA-MB-231 [4]
  relative cell viability: 0.561
